Measurements taken from PubChem BioAssay (EPA / NIEHS).
“And” between values parts separate entries of the source, which are not always exact repeats. Identical values can stand only once. More than one record can exist for a structure, and the calls need not agree. The source made the active and inactive calls. Rule for the calls: active = hit-call score of the fitted dose curve at least 0.9, where 1 is the maximum; inactive = score below 0.9.

read-out: not listed separately; experiment: BSK_BT_Bcell_Proliferation: Viability Assessment in the BioMAP Diversity Plus: BT Assay for B cell Proliferation (AID 2284227); settings: primary human B cells with PBMC
Outline: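 Human B cell/PBMC co-culture; test chemical added; 72 h; TCA fix (10%), 0.1% SRB stain, A560 for total protein as a proliferation read-out; positive-direction fit vs DMSO baseline.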

Row | Compound | outcome | AC50
1 | O=S(=O)(O)CCC(F)(F)C(F)(F)C(F)(F)C(F)(F)C(F)(F)C(F)(F)C(F)(F)C(F)(F)F | inactive | –
2 | OCC(F)(F)C(F)(F)C(F)(F)C(F)(F)C(F)(F)C(F)(F)CO | inactive | –
3 | OCCCCC(F)(F)C(F)(F)C(F)(F)C(F)(F)F | inactive | –
4 | OC(O)C(F)(F)C(F)(F)F | inactive | –
5 | O=C(O)C(F)(F)C(F)(F)C(F)(F)OC(F)(F)F | inactive | –
6 | C=CC(=O)OCC(F)(F)C(F)(F)C(F)(F)COC(=O)C=C | – | 9.4 µM (active) and 9.64 µM (active)
7 | O=C(O)C(F)(F)C(F)(F)C(F)(F)C(F)(F)C(F)(F)C(F)(F)C(F)F | inactive | 21.8 µM (active)
8 | FC(F)(F)C(F)(F)C(F)(F)C(F)(F)C(F)(F)C(F)(F)C(F)(F)CCI | inactive | –
9 | OCC(O)CC(F)(F)C(F)(F)C(F)(F)C(F)(F)F (centres undefined) | inactive | –
10 | NC(=O)C(F)(F)C(F)(F)C(F)(F)F | inactive | –
11 | CNS(=O)(=O)C(F)(F)C(F)(F)C(F)(F)C(F)(F)C(F)(F)C(F)(F)C(F)(F)C(F)(F)F | inactive | –
12 | O=S(=O)(OCC(F)(F)F)C(F)(F)C(F)(F)C(F)(F)C(F)(F)F | inactive | –
13 | O=C(O)C(F)(F)C(F)(F)C(F)(F)C(=O)O | inactive | –
14 | C=CC(=O)OCC(F)(F)C(F)(F)C(F)(F)C(F)(F)C(F)(F)C(F)(F)C(F)(F)C(F)F | – | 44.8 µM (active) and 30 µM (active)
15 | NC(O)(C(F)(F)F)C(F)(F)F | inactive | –
16 | NC(=O)C(F)(F)C(F)(F)C(F)(F)C(F)(F)C(N)=O | inactive | –
17 | OCCCC(F)(F)C(F)(F)C(F)(F)C(F)(F)C(F)(F)C(F)(F)C(F)(F)C(F)(F)F | – | 43.8 µM (active) and 31.8 µM (active)
18 | OCC(F)(F)C(F)(F)C(F)(F)C(F)(F)C(F)(F)C(F)(F)C(F)(F)C(F)(F)CO | – | 46.8 µM (active) and 47.9 µM (active)
19 | NC(=O)C(F)(F)C(F)(F)C(F)(F)C(F)F | inactive | –
20 | C=CC(=O)OCCC(F)(F)C(F)(F)C(F)(F)C(F)(F)F | – | 45.3 µM (active) and 46.6 µM (active)
21 | O=C(Cl)C(F)(F)C(F)(F)C(F)(F)C(F)(F)C(F)(F)C(F)(F)C(F)(F)F | inactive | –
22 | CCN(CCO)S(=O)(=O)C(F)(F)C(F)(F)C(F)(F)C(F)(F)C(F)(F)C(F)(F)C(F)(F)C(F)(F)F | – | 46.4 µM (active) and 30 µM (active)
23 | FC(F)(F)C(F)(F)C(F)(F)C(F)(F)C(F)(F)C(F)(F)CC[Si](Cl)(Cl)Cl | inactive | –
24 | C=C(C)C(=O)OCC(F)(F)C(F)(F)C(F)(F)C(F)F | inactive | –
25 | OCC(F)(F)C(F)(F)C(F)(F)CO | inactive | –
26 | O=C(O)C(F)(F)OC(F)(F)C(F)(F)OC(F)(F)C(F)(F)OC(F)(F)F | inactive | –
27 | NC(=O)C(F)(F)C(F)(F)C(F)(F)C(F)(F)C(F)(F)C(F)(F)C(F)(F)F | inactive | –
28 | CO[Si](C)(CCC(F)(F)C(F)(F)C(F)(F)C(F)(F)C(F)(F)C(F)(F)F)OC | inactive | –
29 | O=S(=O)(O)CCC(F)(F)C(F)(F)C(F)(F)C(F)(F)F | inactive | –

read-out: Interleukin 6 (IL6), IL6 (gene 3569); experiment: BSK_BT_xIL6: BioMAP Diversity Plus: BT Assay for Interleukin 6 (IL6) Biomarker Activity (AID 2284228); settings: primary human B cells with PBMC
Outline: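 Readout: secreted IL-6 via Luminex xMAP multiplex, 24 h post-dosing. System: primary human B cells co-cultured with PBMC. Signal change scored relative to DMSO vehicle, positive fitting direction.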

Row | Compound | outcome | AC50
30 | O=S(=O)(O)CCC(F)(F)C(F)(F)C(F)(F)C(F)(F)C(F)(F)C(F)(F)C(F)(F)C(F)(F)F | inactive | –
31 | OCC(F)(F)C(F)(F)C(F)(F)C(F)(F)C(F)(F)C(F)(F)CO | inactive | –
32 | OCCCCC(F)(F)C(F)(F)C(F)(F)C(F)(F)F | inactive | –
33 | OC(O)C(F)(F)C(F)(F)F | inactive | –
34 | O=C(O)C(F)(F)C(F)(F)C(F)(F)OC(F)(F)F | inactive | –
35 | C=CC(=O)OCC(F)(F)C(F)(F)C(F)(F)COC(=O)C=C | – | 10.4 µM (active) and 8.91 µM (active)
36 | O=C(O)C(F)(F)C(F)(F)C(F)(F)C(F)(F)C(F)(F)C(F)(F)C(F)F | inactive | –
37 | FC(F)(F)C(F)(F)C(F)(F)C(F)(F)C(F)(F)C(F)(F)C(F)(F)CCI | inactive | –
38 | OCC(O)CC(F)(F)C(F)(F)C(F)(F)C(F)(F)F (centres undefined) | inactive | –
39 | NC(=O)C(F)(F)C(F)(F)C(F)(F)F | inactive | –
40 | CNS(=O)(=O)C(F)(F)C(F)(F)C(F)(F)C(F)(F)C(F)(F)C(F)(F)C(F)(F)C(F)(F)F | inactive | –
41 | O=S(=O)(OCC(F)(F)F)C(F)(F)C(F)(F)C(F)(F)C(F)(F)F | inactive | –
42 | O=C(O)C(F)(F)C(F)(F)C(F)(F)C(=O)O | inactive | –
43 | C=CC(=O)OCC(F)(F)C(F)(F)C(F)(F)C(F)(F)C(F)(F)C(F)(F)C(F)(F)C(F)F | – | 33.7 µM (active) and 14.4 µM (active)
44 | NC(O)(C(F)(F)F)C(F)(F)F | inactive | –
45 | NC(=O)C(F)(F)C(F)(F)C(F)(F)C(F)(F)C(N)=O | inactive | –
46 | OCCCC(F)(F)C(F)(F)C(F)(F)C(F)(F)C(F)(F)C(F)(F)C(F)(F)C(F)(F)F | – | 42.7 µM (active) and 21.9 µM (active)
47 | OCC(F)(F)C(F)(F)C(F)(F)C(F)(F)C(F)(F)C(F)(F)C(F)(F)C(F)(F)CO | – | 48.7 µM (active)
48 | NC(=O)C(F)(F)C(F)(F)C(F)(F)C(F)F | inactive | –
49 | C=CC(=O)OCCC(F)(F)C(F)(F)C(F)(F)C(F)(F)F | – | 39.6 µM (active) and 35.5 µM (active)
50 | O=C(Cl)C(F)(F)C(F)(F)C(F)(F)C(F)(F)C(F)(F)C(F)(F)C(F)(F)F | inactive | –
51 | CCN(CCO)S(=O)(=O)C(F)(F)C(F)(F)C(F)(F)C(F)(F)C(F)(F)C(F)(F)C(F)(F)C(F)(F)F | – | 41.8 µM (active) and 46.8 µM (active)
52 | FC(F)(F)C(F)(F)C(F)(F)C(F)(F)C(F)(F)C(F)(F)CC[Si](Cl)(Cl)Cl | inactive | –
53 | C=C(C)C(=O)OCC(F)(F)C(F)(F)C(F)(F)C(F)F | inactive | –
54 | OCC(F)(F)C(F)(F)C(F)(F)CO | inactive | –
55 | O=C(O)C(F)(F)OC(F)(F)C(F)(F)OC(F)(F)C(F)(F)OC(F)(F)F | inactive | –
56 | NC(=O)C(F)(F)C(F)(F)C(F)(F)C(F)(F)C(F)(F)C(F)(F)C(F)(F)F | inactive | –
57 | CO[Si](C)(CCC(F)(F)C(F)(F)C(F)(F)C(F)(F)C(F)(F)C(F)(F)F)OC | inactive | –
58 | O=S(=O)(O)CCC(F)(F)C(F)(F)C(F)(F)C(F)(F)F | inactive | –
